Among all 98,000 compounds or so, about 4,900 (5%) were called active. Only a selection was taken, and actives are over-represented in it overall. Values without a mark were called inactive. No stated cut-off is given here; in the data, active means inhibition above about 30%; inactive means the rest.

This is an account of results in PubChem BioAssay AID738 (SRMLSC, 2007).

The test is described as follows: yeast control strain growth suppression – counter-screen for post-Golgi transport modulator project, primary screen (AID 738). The settings on record: efflux-deficient yeast background strain, growth absorbance A615, 16 h; at 10 µM; stronger effect = higher value.
For `COc1ccc(CNC(=O)C2CCC(CNc3c(N4CCOCC4)c(=O)c3=O)CC2)cc1` (configuration not stated), the inhibition is 3.7%. In the case of `O=C(CSc1nnnn1-c1ccc2c(c1)CCC2)Nc1ccc2c(c1)OCCO2`, the inhibition was 39.2% (active). The figure for `CCOC1CS(=O)(=O)CC1OCC` (configuration not stated) is 8.62%. Take `Cc1ccc(Cc2c(C)nc3nc(SCC(=O)NCCN4CCOCC4)nn3c2C)cc1`: the inhibition was 20%. For `O=C(CSCc1ccccc1Cl)NNC(=O)c1ccccc1` the value was 3.42%; for `O=C(C(c1ccccc1)c1ccccc1)N1CCN(CC(O)COc2ccccc2)CC1` (configuration not stated), 9.41%; for `Cc1ccc(N(NC(=O)C(C)(C)O)C(=O)c2ccccc2)cc1C`, 0.77%.

Turning to `CC(C)OCCCNC(=O)C1CC(=O)N(C2CCCCCCC2)C1` (configuration not stated), the inhibition is 0.87%. As for `CCn1c(SCCC(C)C)nnc1-c1c[nH]c2ccccc12`, the inhibition is 56.1% (active). Turning to `CC(=O)NS(=O)(=O)c1ccc(NC(=S)NC(=O)C(C)(C)C)cc1`, the inhibition is -5.72%. The figure for `CCCCN=C1N/C(=C\c2ccco2)C(=O)N1c1ccccc1` is 13.4%. The figure for `Cc1ccc(OC(=O)c2ccccc2C(=O)OCC(F)(F)C(F)F)cc1` is 5.33%. For `COc1ccccc1-c1n[nH]c2c1[C@H](C)CC[C@H]2C(C)C` the value was 38% (active); for `CN(C)c1ccc(/C=C2\NC(=S)N(Cc3ccccc3)C2=O)cc1`, 21%; for `CCOC(=O)c1nnn(-c2nonc2-n2cccc2)c1CN1CCOCC1`, -2.3%. Consider `FC(F)(F)c1nc2ccccc2nc1N/N=C/c1ccc(Cl)cc1`, for which the inhibition is -2.3%. For `CC(C)CCn1c(CN(C)Cc2ccccc2)nc2c1c(=O)n(C)c(=O)n2C` the value was 9.18%. For `Cc1nc2ccccc2c2oc(C(=O)NCC3CCCO3)cc12` (configuration not stated) the value was 5.49%.

Take `CSc1ccc(S(=O)(=O)NC2CCCCC2)cc1`: the inhibition was 10.7%.

As to `COc1ccc(C(=O)Nc2cc(C)ccc2NC(=O)COc2ccccc2)cc1`, the inhibition is -12.5%. For `Cc1ccccc1C(=O)N1CCC(C(=O)Nc2ccc(S(=O)(=O)N(C)C(C)C)cc2)CC1` the value was -2.28%. For `CC(C)c1ccc(N2CCN(C(=O)c3ccccc3NC(=O)/C=C(\C(=O)O)c3ccccc3)CC2)cc1` the value was 11.3%; for `C=CC[n+]1c(-c2ccc(C)cc2)csc1NNC(=O)Nc1ccccc1`, 40.7% (active); for `CCOc1cc(/C=N/O)cc(Br)c1OC`, 9.73%. The figure for `Cn1cccc1Cc1nnc(SCC(=O)NCCc2ccccc2)n1-c1ccc(F)cc1` is 2.46%; for `COc1ccc(NC(=O)COC(=O)Cn2c(C)nc3ccccc32)cc1OC` it is 1.03%. For `COc1cc(OC)c(C(=O)NC2CCCCCC2)cc1OC`, the inhibition was 46.5% (active). For `CCOc1ccc(OCC)c(NC(=O)CN(C)S(=O)(=O)c2cccc3nsnc23)c1` the value was 0.74%; for `CCN(CC)c1nc(-c2ccccc2)cc(C(F)(F)F)c1C#N`, 13.7%. For `Cc1c(C(=O)N2CC(C)OC(C)C2)sc2nc(-c3ccccc3)cn12` (configuration not stated) the value was 7.66%; for `COc1cc(SC)ccc1C(=O)NCCOc1ccccc1Cl`, 28.9%; for `CC(Sc1nc2ccccc2c(=O)n1Cc1ccco1)C(=O)c1ccccc1` (configuration not stated), 20.6%. For `CCN(CC)CCN1C(=O)C(=O)/C(=C(/O)c2cnn(-c3ccccc3)c2C)C1c1cccs1` (configuration not stated) the value was 10.5%; for `CC1CCCC(C)N1CCCNC(=O)c1cc2c(=O)n(C)c3ccccc3c2n1C` (configuration not stated), 1.45%.

In the case of `CCc1nc(Nc2ccc3nccnc3c2)c2oc3ccccc3c2n1`, the inhibition is 4.28%. As to `O=C(NCc1ccc2c(c1)OCO2)C12CC3CC(CC(C3)C1)C2`, the inhibition was 9.12%. In the case of `Cc1ccc(NC(=O)N2CCC(O)(c3cccnc3)CC2)cc1`, the inhibition is -0.9%. For `COc1ccc(C2CC(c3ccccc3)Nc3ncnn32)cc1` (configuration not stated) the value was 6.21%. As for `Cc1ccc2cccc(S(=O)(=O)N3CCN(c4ccccc4F)CC3)c2n1`, the inhibition is 37.7% (active).

Regarding `NC(N)=N/N=C/c1ccc(OCc2ccc(Cl)cc2Cl)cc1`, the inhibition was 67.2% (active).

In the case of `CCOc1cc(C2C(C(=O)OC)=CN(C3CCCC3)C=C2C(=O)OC)cc(Br)c1O`, the inhibition is 38.7% (active). For `O=C(COc1ccccc1F)NC1CC1` the value was -0.64%; for `O=C(CN1CCN(S(=O)(=O)c2ccc3ccccc3c2)CC1)NC(=O)NC1CCCCC1`, 19.7%; for `Cc1cc2ccccc2n1CCNC(=O)COc1ccc2ccccc2c1`, 44.7% (active).

Consider `O=C(Nc1ccc2c(c1)OCCO2)c1ccc(Cl)c(S(=O)(=O)N2CCCCC2)c1`, for which the inhibition is 7.53%. For `CCc1nc2oc3ccccc3c(=O)c2c(=O)n1Cc1ccc(OC)cc1` the value was 11.8%; for `CC(C)(CCl)C(=O)Nc1ccc(Sc2ccc(F)cc2)cc1`, 37.1% (active); for `COc1cccc(OCC(O)CN2CCN(CCO)CC2)c1` (configuration not stated), -4.45%. Turning to `COc1cccc(NC(=O)Cc2ccc(C)cc2)c1`, the inhibition is 2.33%. With `O=C1Cc2ccccc2Sc2ccc(Cl)cc21`, the inhibition is 7.76%.

In the case of `CCC(C)n1c(-c2cc(OC)c(OC)c(OC)c2)nc2nc3ccccc3nc21` (configuration not stated), the inhibition was 38.7% (active).

Turning to `Fc1ccccc1/C=C1\CCCC2=C1Nc1ncnn1C2c1ccccc1F` (configuration not stated), the inhibition is 35.8% (active). On to `Cc1cccc(C)c1NC(=O)CCS(=O)(=O)c1cccc2nsnc12`, for which the inhibition was 9.17%. The figure for `O=S(=O)(N1CCOCC1)N1CCN(c2ccccc2F)CC1` is -1.25%; for `Cc1cccc(CSc2nnc(NC(=O)CSc3nnc(C)s3)s2)c1` it is 22.5%; for `CC(Oc1ccc(F)cc1F)C(=O)/C=C/N(C)C` (configuration not stated) it is -1.04%. The figure for `Cc1ccc(Cn2c(C)nc3c(c2=O)c2nc4ccccc4nc2n3Cc2ccco2)cc1` is 20.3%; for `O=C(CSc1nnc(-c2cccs2)n1Cc1ccccc1)N1CCc2ccccc2C1` it is 40.2% (active); for `O=C(Cc1ccc(F)cc1)NC1CCCC1` it is 20.8%. For `CC1=NN(C(=O)c2ccccc2Br)C(O)(c2cccnc2)C1` (configuration not stated) the value was 9.36%; for `COc1ccc(C(=O)Oc2cc(/C=N/NS(=O)(=O)c3ccc(C)cc3)ccc2OC)cc1`, 4.53%; for `O=C(CN1C(=O)NC2(CCCC2)C1=O)Nc1ccc(F)c(F)c1F`, 3.79%.

With `Cc1nc(Cl)c2oc3ccccc3c2n1`, the inhibition is -0.78%. For `OC(COc1cccc2ccccc12)CN1CCN(c2ccccn2)CC1` (configuration not stated) the value was -6.3%.

On to `O=C(NCC1CCC(C(=O)O)CC1)OCc1ccccc1` (configuration not stated), for which the inhibition was 8.23%. As for `CCOC(=O)c1cc2sccc2n1Cc1ccc(C#N)cc1`, the inhibition is 33.7% (active).

For `CCCC(C(=O)NCc1ccco1)N(C(=O)CNS(=O)(=O)c1ccccc1)C1CCCC1` (configuration not stated), the inhibition is -6.03%.

`COCCN(C(=O)c1ccco1)c1nnc(-c2ccc(OC)cc2)s1`: the inhibition is 10%. For `CCOC(=O)N1CCN(Cc2nc(N)nc(Nc3ccc(C)cc3)n2)CC1` the value was -1.25%; for `CNS(=O)(=O)c1cnccc1N1CCN(c2cccc(C)c2)CC1`, 1.59%. Regarding `CCCCOC(=O)c1ccc(N2C(=O)CC(N3CCN(C/C=C/c4ccccc4)CC3)C2=O)cc1` (configuration not stated), the inhibition was 30.1% (active). For `CCCn1nnnc1NC(=O)COc1ccc(Cl)cc1C` the value was 4.96%; for `Cn1c(NN)nc2sc3c(c2c1=O)CCC3`, 7.4%. For `CS(=O)(=O)N1CCN(c2ccc(C(=O)NC3C4CC5CC(C4)CC3C5)cc2[N+](=O)[O-])CC1` (configuration not stated), the inhibition is -2.2%.

With `CCCc1cc(-c2n[nH]c(=S)n2Cc2ccccc2)cs1`, the inhibition is 37.9% (active). For `COc1ccc(C(=O)CN(C(=O)c2ccc(Cl)cc2)N2C(=O)c3ccccc3C2=O)cc1`, the inhibition is -4.1%. Take `Cc1cccc(NC(=O)CSc2nnc(NC(=O)CN3CCOCC3)s2)c1`: the inhibition is -6.56%. The figure for `CCOc1ccccc1C1C(C(=O)OC)=CN(C)C=C1C(=O)OC` is 11.7%.

Take `FC(F)(F)c1cccc(NC(=S)Nc2cccc(Cl)c2)c1`: the inhibition was 35.1% (active). The figure for `O=C(ON=C1CCN(S(=O)(=O)c2ccccc2)CC1)c1ccc(Cl)cc1` is 13.6%; for `COc1cc(CNCc2cccs2)cc(Br)c1OC` it is -5.39%; for `O=C(O)c1cnn2c(C(F)(F)F)cc(-c3ccccc3)nc12` it is -4.57%.

With `COc1ccc(Cl)cc1C(=O)NCC#N`, the inhibition was 18.5%. The figure for `COc1ccc(-c2cc(C(F)(F)F)nc(S(C)(=O)=O)n2)cc1OC` is 87.3% (active); for `Cc1nn(C)c(Oc2ccccc2)c1[N+](=O)[O-]` it is 5.76%; for `Cc1cc(Nc2ccccc2)nc(N)n1` it is 4.89%. As to `CCOc1cc2[nH]c(=S)n(CCN3CCCCC3C)c(=O)c2cc1OCC` (configuration not stated), the inhibition is -3.72%. For `Cn1c(=O)n(C)c2cc(C(=O)Nc3ccc4c(c3)OCO4)ccc21` the value was 1.14%; for `COc1ccc(COC(=O)c2n[nH]c3ccccc23)cc1F`, 37.5% (active); for `O=C(COc1ccccc1)Nc1nonc1NC(=O)COc1ccccc1`, 14.2%. For `COc1ccccc1NC(=O)[C@H](COCc1ccccc1)NC(=O)OC(C)(C)C` the value was 5.88%; for `C=CCOC(=O)C1=C(C)NC(SCC(=O)OCC)=C(C#N)C1c1ccc(C)cc1` (configuration not stated), 18.4%.
